The source made the active and inactive calls. How the source made its calls: active means hit-call score of the fitted dose curve at least 0.9, where 1 is the maximum; inactive means score below 0.9.
Experiments:
Conditions in all cases: mRNA level, 48 h; actives raise or lower the signal
[1] = read-out: CFLAR gene, CFLAR (gene 8837); assay: LTEA_HepaRG_CFLAR: Life Technologies and Expression Analysis (LTEA) Assay for CFLAR gene using HepaRG (AID 2283455)
In short: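 HepaRG cells were plated for 48 h, switched to serum-free induction medium, then exposed in duplicate for 48 h to 8 concentrations (top 100 uM, half-log steps, 0.5% DMSO). CFLAR mRNA was measured by qRT-PCR, normalized to ACTB, GAPDH and POLR2A.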

[2] = read-out: Forkhead box O1 (FOXO1), FOXO1 (gene 2308); assay: LTEA_HepaRG_FOXO1: Life Technologies and Expression Analysis (LTEA) Assay for Forkhead box O1 (FOXO1) using HepaRG (AID 2283456)
In short: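 Differentiated human HepaRG cells in serum-free induction medium were exposed in duplicate for 48 h to eight half-log concentrations (top 100 uM, 0.5% DMSO). FOXO1 mRNA was measured by TaqMan qRT-PCR, normalised to ACTB, GAPDH and POLR2A, and fitted bidirectionally against DMSO.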

[3] = read-out: growth arrest and DNA damage 45 (GADD45A), GADD45A (gene 1647); assay: LTEA_HepaRG_GADD45A: Life Technologies and Expression Analysis (LTEA) Assay for growth arrest and DNA damage 45 (GADD45A) using HepaRG (AID 2283458)
In short: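 Human HepaRG liver cells are treated in duplicate for 48 h with chemicals in 0.5% DMSO, highest concentration 100 uM. Expression is read by qRT-PCR and analyzed in both directions against vehicle.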

[4] = read-out: Forkhead box O3 (FOXO3), FOXO3 (gene 2309); assay: LTEA_HepaRG_FOXO3: Life Technologies and Expression Analysis (LTEA) Assay for Forkhead box O3 (FOXO3) using HepaRG (AID 2283459)
In short: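 Differentiated human HepaRG cells in serum-free induction medium were exposed in duplicate for 48 h to eight half-log concentrations up to 100 uM in 0.5% DMSO. FOXO3 mRNA was quantified by qRT-PCR, normalized to ACTB, GAPDH and POLR2A, with bidirectional fitting versus DMSO.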

[5] = read-out: ABC Transporter (ABCB1), ABCB1 (gene 5243); assay: LTEA_HepaRG_ABCB1: Life Technologies and Expression Analysis (LTEA) Assay for ABC Transporter (ABCB1) using HepaRG (AID 2283460)
In short: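 Differentiated human HepaRG cells, plated 48 h then switched to serum-free induction medium, were exposed in duplicate to eight half-log concentrations up to 100 uM in 0.5% DMSO for 48 h. ABCB1 mRNA was measured by TaqMan qRT-PCR, normalized to ACTB/GAPDH/POLR2A.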

[6] = read-out: growth arrest and DNA damage 45 (GADD45B), GADD45B (gene 4616); assay: LTEA_HepaRG_GADD45B: Life Technologies and Expression Analysis (LTEA) Assay for growth arrest and DNA damage 45 (GADD45B) using HepaRG (AID 2283461)
In short: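 HepaRG, ~100,000 cells/well, 48 h plating; serum-free induction medium; cpd 100 uM top, half-log x8, 0.5% DMSO, duplicate, 48 h; lysis in RLT, RNA isolation, qRT-PCR; norm ACTB/GAPDH/POLR2A; bidirectional fit vs DMSO.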

[7] = read-out: ABC Transporter (ABCC3), ABCC3 (gene 8714); assay: LTEA_HepaRG_ABCC3: Life Technologies and Expression Analysis (LTEA) Assay for ABC Transporter (ABCC3) using HepaRG (AID 2283462)
In short: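 Human HepaRG, 48 h dosing, 8-pt half-log series from 100 uM, 0.5% DMSO vehicle, duplicates. ABCC3 mRNA by TaqMan qRT-PCR, housekeeping-normalized; bidirectional curve fit vs DMSO.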

[8] = read-out: ABC Transporter (ABCB11), ABCB11 (gene 8647); assay: LTEA_HepaRG_ABCB11: Life Technologies and Expression Analysis (LTEA) Assay for ABC Transporter (ABCB11) using HepaRG (AID 2283463)
In short: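 Differentiated human HepaRG cells were exposed for 48 h in serum-free induction medium to eight half-log concentrations up to 100 uM in 0.5% DMSO. ABCB11 mRNA was quantified by qRT-PCR, normalized to ACTB, GAPDH and POLR2A, and fitted bidirectionally versus DMSO.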

[9] = read-out: ABC Transporter (ABCC2), ABCC2 (gene 1244); assay: LTEA_HepaRG_ABCC2: Life Technologies and Expression Analysis (LTEA) Assay for ABC Transporter (ABCC2) using HepaRG (AID 2283464)
In short: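 HepaRG, 48 h post-plating; serum-free induction medium; cpd 8-pt, 100 uM top, half-log, 0.5% DMSO, duplicate, 48 h. Readout: ABCC2 mRNA by qRT-PCR, norm. ACTB/GAPDH/POLR2A. Bidirectional fit vs DMSO baseline.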

[10] = read-out: Broad substrate specificity ATP-binding cassette transporter ABCG2 (Homo sapiens) (UniProt Q9UNQ0); assay: LTEA_HepaRG_ABCG2: Life Technologies and Expression Analysis (LTEA) Assay for ABC Transporter (ABCG2) using HepaRG (AID 2283465)
In short: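 Differentiated HepaRG cells in serum-free induction medium were exposed for 48 h, in duplicate, to eight half-log concentrations up to 100 uM in 0.5% DMSO. ABCG2 mRNA was measured by TaqMan qRT-PCR, normalized to ACTB, GAPDH and POLR2A, and fitted bidirectionally versus DMSO.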

[11] = read-out: ATP-citrate lyase (ACLY), ACLY (gene 47); assay: LTEA_HepaRG_ACLY: Life Technologies and Expression Analysis (LTEA) Assay for ATP-citrate lyase (ACLY) using HepaRG (AID 2283466)
In short: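 Differentiated human HepaRG cells in serum-free induction medium exposed 48 h, in duplicate, to eight half-log concentrations from 100 uM top in 0.5% DMSO; ACLY mRNA measured by qRT-PCR, normalized to ACTB, GAPDH, POLR2A, fitted bidirectionally versus DMSO.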

[12] = read-out: Peroxisomal acyl-coenzyme A oxidase 1 (ACOX1) gene, ACOX1 (gene 51); assay: LTEA_HepaRG_ACOX1: Life Technologies and Expression Analysis (LTEA) Assay for Peroxisomal acyl-coenzyme A oxidase 1 (ACOX1) gene using HepaRG (AID 2283467)
In short: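 Differentiated human HepaRG cells were exposed in duplicate for 48 h in serum-free induction medium to eight half-log concentrations up to 100 uM in 0.5% DMSO. ACOX1 mRNA was then quantified by TaqMan qRT-PCR, normalized to ACTB, GAPDH and POLR2A.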

[13] = read-out: Alkaline Phosphatase, Placental (ALPP) gene, ALPP (gene 250); assay: LTEA_HepaRG_ALPP: Life Technologies and Expression Analysis (LTEA) Assay for Alkaline Phosphatase, Placental (ALPP) gene using HepaRG (AID 2283468)
In short: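 HepaRG, 48 h plating then 48 h dosing, serum-free induction medium, 0.5% DMSO. 8 conc, half-log, max 100 uM, duplicates. Endpoint: ALPP transcript by qRT-PCR, housekeeping-normalized; gain or loss fitted vs DMSO.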

[14] = read-out: Bcl-2 (BAD) gene, BAD (gene 572); assay: LTEA_HepaRG_BAD: Life Technologies and Expression Analysis (LTEA) Assay for Bcl-2 (BAD) gene using HepaRG (AID 2283469)
In short: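 Differentiated human HepaRG cells in serum-free induction medium were exposed in duplicate for 48 h to eight concentrations (top 100 uM, half-log steps, 0.5% DMSO). BAD mRNA was quantified by qRT-PCR normalised to ACTB, GAPDH and POLR2A, with bidirectional fitting versus DMSO.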

[15] = read-out: Bcl-2 (BAX) gene, BAX (gene 581); assay: LTEA_HepaRG_BAX: Life Technologies and Expression Analysis (LTEA) Assay for Bcl-2 (BAX) gene using HepaRG (AID 2283470)
In short: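 Concentration-response endpoint fitted in both directions relative to 0.5% DMSO vehicle. Human HepaRG cultures receive test chemicals for 48 h at up to 100 uM; BAX mRNA is quantified by qRT-PCR against housekeeping genes.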

[16] = read-out: adenosine kinase (ADK) gene, ADK (gene 132); assay: LTEA_HepaRG_ADK: Life Technologies and Expression Analysis (LTEA) Assay for adenosine kinase (ADK) gene using HepaRG (AID 2283471)
In short: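 Following 48 h exposure of HepaRG cells in 0.5% DMSO (top concentration 100 uM, duplicate wells), ADK mRNA induction or suppression was measured by qRT-PCR, normalised to ACTB/GAPDH/POLR2A, and fitted bidirectionally relative to vehicle.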

[17] = read-out: Alpha-fetoprotein (AFP) gene, AFP (gene 174); assay: LTEA_HepaRG_AFP: Life Technologies and Expression Analysis (LTEA) Assay for Alpha-fetoprotein (AFP) gene using HepaRG (AID 2283472)
In short: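 After a 48 h plating period, cells are moved to serum-free induction medium and dosed in duplicate (100 uM maximum, half-log dilutions, 0.5% DMSO) for another 48 h. Total RNA goes to TaqMan qRT-PCR; AFP signal is housekeeping-normalized.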

BCL2L11 (gene 10018) = assay: LTEA_HepaRG_BCL2L11: Life Technologies and Expression Analysis (LTEA) Assay for Bcl-2 (BCL2L11) gene using HepaRG (AID 2283473)
In short: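 Read-out is BCL2L11 transcript level by qRT-PCR, normalized to three housekeeping genes and fitted bidirectionally against 0.5% DMSO vehicle. HepaRG cells received chemicals for 48 h in serum-free induction medium, 100 uM down in half-log dilutions.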

Measured: outcome

Broad substrate specificity ATP-binding cassette transporter ABCG2 (Homo sapiens), sequence (Q9UNQ0 whole entry, looked up): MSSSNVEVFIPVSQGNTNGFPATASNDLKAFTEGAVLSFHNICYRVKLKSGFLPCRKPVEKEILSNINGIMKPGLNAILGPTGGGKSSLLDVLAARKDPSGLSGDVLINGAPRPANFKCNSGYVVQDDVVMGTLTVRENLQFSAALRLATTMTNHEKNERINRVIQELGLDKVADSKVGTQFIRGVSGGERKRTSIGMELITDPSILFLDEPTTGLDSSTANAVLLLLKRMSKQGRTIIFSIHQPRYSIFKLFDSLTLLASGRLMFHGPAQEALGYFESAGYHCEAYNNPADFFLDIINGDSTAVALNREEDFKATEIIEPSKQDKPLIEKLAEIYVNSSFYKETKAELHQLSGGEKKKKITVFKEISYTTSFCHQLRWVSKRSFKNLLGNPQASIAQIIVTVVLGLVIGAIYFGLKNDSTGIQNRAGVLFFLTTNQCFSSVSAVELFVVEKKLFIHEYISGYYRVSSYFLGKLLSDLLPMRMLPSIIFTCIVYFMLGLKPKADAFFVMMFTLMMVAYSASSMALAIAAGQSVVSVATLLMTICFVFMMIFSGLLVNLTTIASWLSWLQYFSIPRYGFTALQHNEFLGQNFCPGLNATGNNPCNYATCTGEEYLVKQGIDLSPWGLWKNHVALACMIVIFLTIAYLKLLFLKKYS

c1cc[n+]2c(c1)-c1cccc[n+]1CC2
inactive: [1] | [2] | [3] | [4] | [5] | [6] | [7] | [8] | [9] | [10] | [11] | [12] | [13] | [14] | [15] | [16] | [17] | BCL2L11 (gene 10018)

— PubChem BioAssay (EPA / NIEHS)
